# Compounds without any hit were thinned out: in the full panel of roughly 83,000, 20% have a hit.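 Cells were grown in 96-well plates and exposed to the test compound at a single concentration for 48 hours; results are reported as percent growth, with values below 10 considered active.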 A number with no mark means an inactive call. The source made the active and inactive calls.
# System: SK-OV-3 ovarian
# Experiment: NCI-60 one-dose screen, 48 h (100 = growth as untreated, 0 = no growth, -100 = all killed)
# Conditions: 10 µM unless noted
# Procedure: Growth inhibition of the SK-OV-3 human tumor cell line is measured as a screen for anti-cancer activity. Cells are grown in 96 well plates and exposed to the test compound for 48 hours. Compounds are tested at a single concentration, which is 10^-5 M for most compounds. The reported endpoint is percent growth (GI% or GIPRCNT), where numbers from 0 - 100% represent growth inhibition, and numbers from -100% - 0 represent cell death. For example, a value of 40 represents 60% growth inhibition. A value of 0 means no net growth occurred over the course of the experiment. A value of -40 indicates 40% of cells at the beginning of the experiment died by the end of the experiment. A value of -100 means all cells are dead at the end of the experiment.
# NCI-60 Human Tumor Cell Lines Screen was performed using the standard one-dose NCI protocol, which is described in more detail at https://dtp.cancer.gov/discovery_development/nci-60/default.htm.
# Compounds with GIPRCNT values below 10 were considered active. Activity score was based on GIPRCNT using the following formula: […]
# Score is 0 for GIPRCNT values of 100 or above, 50 for GIPRCNT values of 0, and 100 for GIPRCNT values of -100.
row,SMILES,growth
1,CO[C@@H]([CH2][Hg][S]C#N)[C@@H]([CH2][Hg][S]C#N)OC,119%
2,NC(Cc1ccc2c(c1)OCO2)c1ccc2c(c1)OCO2 (stereo not given),108%
3,NC(=O)NC(=O)CI,111%
4,CCC(CO)NC1CCCCC1 (stereo not given),102%
5,CCC(CC)(c1ccccc1)C(OC(N)=O)c1ccccc1 (stereo not given),66.5%
6,ClCCN(CCCl)c1ccc(/C=C\c2ccnc3ccccc23)cc1,101%
7,CC(C)(NC(=O)c1nn(CCCCCF)c2ccccc12)c1ccccc1,87.8%
8,CCN(CC)c1ccc(C=C2C(=O)NC(=S)NC2=O)cc1,94.1%
9,Oc1ccccc1OB(Oc1ccccc1O)N(CCCl)CCCl,112%
10,CCOc1cc(C=C(C#N)C#N)cc(Br)c1O,116%
11,CC(/C=N/N=C(N)N)=N/N=C(N)N,97.2%
12,C/C(=C\c1cc(C(F)(F)F)n(-c2ccc(N)cc2)n1)[C@@H]1C[C@@H]2O[C@]2(C)CCC[C@H](C)[C@H](O)[C@@H](C)C(=O)C(C)(C)[C@@H](O)CC(=O)O1,2.26% (active)
13,Nc1c(Br)cc2c3c(cccc13)-c1ccccc1-2,87.7%
14,S=P(NC1CCCCC1)(N1CC1)N1CC1,131%
15,Cc1cc(CCl)c(C)cc1CCl,73.9%
16,CCCC(C)(C)c1ccc2c(c1)OC(C)(C)[C@@H]1CC=C(C)C[C@@H]21,89.2%
17,N#Cc1ncc(/N=C/c2ccc(N(CCCl)CCCl)cc2)s1,78.5%
18,O=C1NC2(CCNCC2)Nc2ccccc21,103%
19,C[CH2][Pb]([CH2]C)([CH2]C)[O]C(=O)c1ccc(N)cc1,76.4%
20,O=c1cc[nH]c(=O)o1,102%

row,SMILES,growth
1,Oc1ccc(Br)cc1CN1CCN(Cc2ccc(Cl)cc2)CC1,101%
2,CC(CC(C#N)(c1ccccc1)c1ccccc1)N1CCOCC1 (stereo not given),109%
3,O=C(NCCNC(=O)c1ccc([As](O)O)cc1)c1ccc([As](O)O)cc1,104%
4,COC[CH2][Hg][C]#[C][Hg][CH2]COC,96.5%
5,COP(=S)(OC)Oc1ccc(SC)c(C)c1,100%
6,CC12CCC(=O)C=C1CCC1C2CCC2(C)C(C(=O)COC(=O)Cc3ccc(N(CCCl)CCCl)cc3)CCC12 (stereo not given),90%
7,CCC[CH2][Sn]([CH2]CCC)([CH2]CCC)[O]C(=O)c1ccc(Cl)cc1Cl,-96% (active)
8,S=P(Nc1ccccc1)(Nc1ccccc1)c1ccccc1,108%
9,COc1ccc(CN2CCN(Cc3ccccc3)CC2)c(O)c1,95.7%
10,CC1(C)N=C(N)N=C(N)N1c1ccc(CCCCc2ccc(S(=O)(=O)F)cc2)cc1,69.1%
11,O=c1[nH]c2cc(Cl)ccc2n1C1CCN(CCCC(c2ccc(F)cc2)c2ccc(F)cc2)CC1,78.1%
12,O=C(CI)Nc1ccc(Br)cc1,101%
13,N#C[Se]CCN1C(=O)C2C(C1=O)[C@H]1C=C[C@@H]2S1 (stereo not given in full),4.59% (active)
14,O=S(=O)(O)c1ccc(-c2ccc([As](=O)(O)O)cc2)cc1,105%
15,O=C(O)C1[O][Sb][O]C1C(=O)O (stereo not given),102%
16,CC1(C)N=C(N)N=C(N)N1c1ccc(OCCCCNC(=O)c2ccc(S(=O)(=O)F)cc2)c(Cl)c1,101%
17,O=C1C=CC(=O)C2C1C1(Cl)C(Cl)=C(Cl)C2(Cl)C1(Cl)Cl (stereo not given),71%
18,O=[N+]([O-])c1ccccc1N1CCNCC1,96%
19,CC[C@@]1(C2O[C@@H](C3O[C@@](O)(CC)[C@H](C)C[C@@H]3C)C[C@@H]2C)CC[C@H]([C@]2(C)CCC3(C[C@H](O)[C@@H](C)[C@@H]([C@H](C)[C@@H](OC)[C@H](C)C(=O)O)O3)O2)O1 (stereo not given in full),23%
20,C/C1=C/C(=O)O[C@@H]2C[C@@H](CC[C@H](C)/C=C\C=C\CC1)O[C@@](OCCc1ccccc1)([C@@H]1CSC(=O)N1)C2,-32.3% (active)

# Source: PubChem BioAssay (NCI)
